Results reported in PubChem BioAssay.
Calls of active or inactive are those of the source.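 How the source made its calls: active means compounds that lower survival of DLD-1 colon cancer cells in the luminescence readout, no cutoff given; inactive means the rest.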

test: decreased DLD-1 cellular survival, CellTiter-Glo luminescent readout, NPC compound collection, primary HTS (AID 1117346); conditions: DLD-1 viability, CellTiter-Glo luminescence; at 20 µM (top of the series)

**Q.** With `CCCCN(CCCC)CCC(O)c1cc2c(Cl)cc(Cl)cc2c2cc(C(F)(F)F)ccc12` (stereo not drawn) as the molecule, how does the viability decrease (inhibition) read?
**A.** 100% (active)

**Q.** For `CCC(=O)O[C@]1(C(=O)SCF)[C@H](C)C[C@H]2[C@@H]3C[C@H](F)C4=CC(=O)C=C[C@]4(C)[C@@]3(F)[C@@H](O)C[C@@]21C`, which viability decrease (inhibition) is on record?
**A.** -7.2% (inactive)

**Q.** Which viability decrease (inhibition) does the source give for `CC1(C)O[C@@H]2C[C@H]3[C@@H]4C[C@H](F)C5=CC(=O)C=C[C@]5(C)[C@@]4(F)[C@@H](O)C[C@]3(C)[C@]2(C(=O)CO)O1` here?
**A.** 24.1% (inactive)

**Q.** Which viability decrease (inhibition) does the source give for `NC(N)=NC(=O)Cc1c(Cl)cccc1Cl` here?
**A.** 29% (inactive)

**Q.** With `Cc1cn[nH]c1` as the molecule, how does the viability decrease (inhibition) read?
**A.** 2% (inactive)

**Q.** For `NS(=O)(=O)c1cc2c(cc1Cl)NC(C1CC3C=CC1C3)NS2(=O)=O` (stereo not drawn), which viability decrease (inhibition) is on record?
**A.** -15.4% (inactive)

**Q.** With `CC(=O)O[C@H]1C[C@@H]2CC[C@@H]3[C@H](CC[C@@]4(C)[C@H]3C[C@H]([N+]3(C)CCCCC3)[C@@H]4OC(C)=O)[C@@]2(C)C[C@@H]1N1CCCCC1` as the molecule, how does the viability decrease (inhibition) read?
**A.** -7.1% (inactive)

**Q.** With `CCCCNc1c(C(=O)OCC)c(C)nc2c1cnn2CC` as the molecule, how does the viability decrease (inhibition) read?
**A.** 78.4% (active)

**Q.** With `C#C[C@]1(O)CC[C@H]2[C@@H]3[C@H](C)CC4=C(CCC(=O)C4)[C@H]3CC[C@@]21C` as the molecule, how does the viability decrease (inhibition) read?
**A.** 79.8% (active)

**Q.** For `NCCS(=O)(=O)O`, which viability decrease (inhibition) is on record?
**A.** -1.5% (inactive)

**Q.** For `C#C[C@]1(O)CC[C@H]2[C@@H]3CCc4cc(O)ccc4[C@H]3CC[C@@]21C`, which viability decrease (inhibition) is on record?
**A.** 62.5% (active)

**Q.** For `C#C[C@]1(O)CC[C@H]2[C@@H]3CCc4cc(OC)ccc4[C@H]3CC[C@@]21C`, which viability decrease (inhibition) is on record?
**A.** 26.6% (inactive)

**Q.** Which viability decrease (inhibition) does the source give for `O=C(O)CSCC(=O)NC1CCSC1=O` (stereo not drawn) here?
**A.** -4.25% (inactive)

**Q.** Which viability decrease (inhibition) does the source give for `COc1ncnc(NS(=O)(=O)c2ccc(N)cc2)c1OC` here?
**A.** -22.2% (inactive)

**Q.** For `COc1cc2c(N3CCN(C(=O)Nc4ccc(OC(C)C)cc4)CC3)ncnc2cc1OCCCN1CCCCC1`, which viability decrease (inhibition) is on record?
**A.** 10.1% (inactive)

**Q.** Which viability decrease (inhibition) does the source give for `Cc1cc2c(C(C)C)c(O)c(O)c(C=O)c2c(O)c1-c1c(C)cc2c(C(C)C)c(O)c(O)c(C=O)c2c1O` here?
**A.** 64.1% (active)

**Q.** For `Oc1ccc(OCc2ccccc2)cc1`, which viability decrease (inhibition) is on record?
**A.** 4.6% (inactive)

**Q.** Which viability decrease (inhibition) does the source give for `C[n+]1c2cc(N)ccc2cc2ccc(N)cc21` (tested in a mixture with another compound) here?
**A.** 95.2% (active)

**Q.** For `CCOC(=O)O[C@]1(C(=O)OCCl)CC[C@H]2[C@@H]3CCC4=CC(=O)C=C[C@]4(C)[C@H]3[C@@H](O)C[C@@]21C`, which viability decrease (inhibition) is on record?
**A.** 21.9% (inactive)

**Q.** For `Cc1nc(-c2ccc(OCC(C)C)c(C#N)c2)sc1C(=O)O`, which viability decrease (inhibition) is on record?
**A.** 28.7% (inactive)

**Q.** With `COc1cc(C(=O)OCCCN2CCCN(CCCOC(=O)c3cc(OC)c(OC)c(OC)c3)CC2)cc(OC)c1OC` as the molecule, how does the viability decrease (inhibition) read?
**A.** 24% (inactive)

**Q.** For `Cc1cnc(C(=O)O)c[n+]1[O-]`, which viability decrease (inhibition) is on record?
**A.** -0.8% (inactive)

**Q.** Which viability decrease (inhibition) does the source give for `COC(=O)[C@H]1[C@H]2C[C@@H]3c4[nH]c5cc(OC)ccc5c4CCN3C[C@H]2C[C@@H](OC(=O)c2cc(OC)c(OC)c(OC)c2)[C@@H]1OC` here?
**A.** 10.4% (inactive)

**Q.** With `CO[C@@H]1[C@@H](OC(N)=O)[C@@H](O)[C@H](Oc2ccc3c(O)c(NC(=O)c4ccc(O)c(CC=C(C)C)c4)c(=O)oc3c2C)OC1(C)C` as the molecule, how does the viability decrease (inhibition) read?
**A.** -21.8% (inactive)

**Q.** With `COCCCOc1cc(C[C@@H](C[C@H](N)[C@@H](O)C[C@H](C(=O)NCC(C)(C)C(N)=O)C(C)C)C(C)C)ccc1OC` as the molecule, how does the viability decrease (inhibition) read?
**A.** 12.1% (inactive)

**Q.** With `CN1CCN2c3ccccc3Cc3ccccc3C2C1` (stereo not drawn) as the molecule, how does the viability decrease (inhibition) read?
**A.** 6.6% (inactive)

**Q.** With `C[C@@H]1CN(c2c(F)c(N)c3c(=O)c(C(=O)O)cn(C4CC4)c3c2F)C[C@H](C)N1` as the molecule, how does the viability decrease (inhibition) read?
**A.** -18.8% (inactive)

**Q.** With `O=NN(CCCl)C(=O)NC1CCCCC1` as the molecule, how does the viability decrease (inhibition) read?
**A.** 3.5% (inactive)

**Q.** With `CNC[C@H](O)[C@@H](O)[C@H](O)[C@H](O)CO` as the molecule, how does the viability decrease (inhibition) read?
**A.** 15.4% (inactive)

**Q.** For `CCC(C)n1ncn(-c2ccc(N3CCN(c4ccc(OC[C@H]5CO[C@](Cn6cncn6)(c6ccc(Cl)cc6Cl)O5)cc4)CC3)cc2)c1=O` (stereo partly drawn), which viability decrease (inhibition) is on record?
**A.** 40.6% (inactive)

**Q.** With `O=P(O)(O)C(O)(Cc1cccnc1)P(=O)(O)O` as the molecule, how does the viability decrease (inhibition) read?
**A.** -4.9% (inactive)

**Q.** With `CN(C)c1ccc2nc3ccc(=[N+](C)C)cc-3sc2c1` as the molecule, how does the viability decrease (inhibition) read?
**A.** 44.2% (inactive)

**Q.** With `CC1=C(C)C(=O)C(C(CCCCCC(=O)O)c2ccccc2)=C(C)C1=O` (stereo not drawn) as the molecule, how does the viability decrease (inhibition) read?
**A.** -13.3% (inactive)

**Q.** With `C#CCN[C@@H]1CCc2ccccc21` as the molecule, how does the viability decrease (inhibition) read?
**A.** -21.6% (inactive)

**Q.** For `CCCCCN(C)CCC(O)(P(=O)(O)O)P(=O)(O)O`, which viability decrease (inhibition) is on record?
**A.** 15.6% (inactive)

**Q.** For `Cc1c[nH]c2ccccc12`, which viability decrease (inhibition) is on record?
**A.** 10% (inactive)

**Q.** With `CC(C)(C)NC(=O)[C@H]1CC[C@H]2[C@@H]3CC[C@H]4NC(=O)C=C[C@]4(C)[C@H]3CC[C@]12C` as the molecule, how does the viability decrease (inhibition) read?
**A.** -4% (inactive)

**Q.** For `O=C(O)CN1C(=O)c2cccc3cccc(c23)C1=O`, which viability decrease (inhibition) is on record?
**A.** 2.05% (inactive)
